Measurements from PubChem BioAssay.
Activity calls are given as the source filed them. Unless noted, how the calls were made is not given here.

Legend:
[1] = HepG2 liver cancer cell viability effects, profiling panel, resazurin fluorescence, 24 h, PK04 Diversity Set (AID 1172); details: higher = more signal
[2] = basal S. cerevisiae growth modulation, no modifier, primary screen, OD600, strain BY4716, 24 h, basal condition (AID 1173); details: OD600, 24 h, higher = more signal, called active from +8 up or from −8 down
[3] = MM1S myeloma cell viability, profiling panel, resazurin fluorescence, basal, 24 h, PK04 Diversity Set (AID 1174); details: higher = more signal, called active from +8 up or from −8 down;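 further: MM1S multiple myeloma cell line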
[4] = molecular target: Dihydroorotate dehydrogenase (quinone), mitochondrial (Plasmodium falciparum (isolate 3D7)) (UniProt Q08210); test: PfDHODH enzyme inhibitors, primary screen, biochemical, C-terminal His tag, absorbance 600 nm (AID 1175); details: DCIP absorbance 600 nm, higher = more signal, called active from +8 up or from −8 down;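 further: recombinant parasite enzyme with a five histidine tag at its C terminus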
Sequence of Dihydroorotate dehydrogenase (quinone), mitochondrial (Plasmodium falciparum (isolate 3D7)) (Q08210 whole entry, looked up): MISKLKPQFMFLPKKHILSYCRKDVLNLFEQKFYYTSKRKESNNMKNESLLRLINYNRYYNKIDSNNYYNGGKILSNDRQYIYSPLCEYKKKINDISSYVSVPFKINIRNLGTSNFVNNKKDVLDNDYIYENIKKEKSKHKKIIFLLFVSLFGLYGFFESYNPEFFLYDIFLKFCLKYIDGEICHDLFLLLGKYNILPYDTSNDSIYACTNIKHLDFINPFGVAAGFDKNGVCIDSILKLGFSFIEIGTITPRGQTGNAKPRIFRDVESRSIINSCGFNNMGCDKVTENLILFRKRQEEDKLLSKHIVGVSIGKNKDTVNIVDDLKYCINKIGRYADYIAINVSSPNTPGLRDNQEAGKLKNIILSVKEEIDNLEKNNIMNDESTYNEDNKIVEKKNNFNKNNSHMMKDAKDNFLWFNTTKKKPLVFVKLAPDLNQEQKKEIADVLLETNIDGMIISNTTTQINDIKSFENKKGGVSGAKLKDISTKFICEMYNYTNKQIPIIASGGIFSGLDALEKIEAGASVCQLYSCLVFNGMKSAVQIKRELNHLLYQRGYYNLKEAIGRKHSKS

[5] = P. aeruginosa biofilm formation inhibitors, primary screen, strain PAO1, LB-PBS medium, absorbance 600 nm (AID 1176); details: P. aeruginosa PAO1 growth/biofilm, A600, 12 h; higher = more signal
[6] = S. cerevisiae RM11-1a growth modifiers, primary screen, strain RM11-1a, OD600, basal, 24 h (AID 1177); details: OD600, 24 h, higher = more signal, called active from +8 up or from −8 down;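 further: cultures grown under basal conditions with no added stressor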
[7] = E. coli acrAB mutant growth effects, primary screen, E. coli filamentation inducers, strain DRC39, OD650, 24 h (AID 1178); details: higher = more signal, called active from +8 up or from −8 down;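 further: growth measured as culture turbidity by optical density at 650 nm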
[8] = E. coli acrAB mutant growth effects, primary screen, E. coli filamentation inducers, strain DRC39, OD650, 48 h (AID 1179);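 further: screen aims at cell division blockers that make cells filament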; details: E. coli DRC39 delta-acrAB growth, higher = more signal, called active from +8 up or from −8 down
[9] = RPMI8226 myeloma cell viability, profiling panel, resazurin fluorescence, basal, 24 h, PK04 Diversity Set (AID 1180); details: higher = more signal;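 further: RPMI8826 multiple myeloma cell line at 5000 cells per well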
[10] = molecular target: E3 ubiquitin-protein ligase XIAP (Homo sapiens) (UniProt P98170); test: XIAP binders, primary screen, biophysical, small-molecule microarray, fluorescence 635 nm (AID 1181); details: small-molecule microarray binding, higher = more signal;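 further: score merges 667 nm emission and signal to noise over triplicate slides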
Sequence of E3 ubiquitin-protein ligase XIAP (Homo sapiens) (P98170 whole entry, looked up): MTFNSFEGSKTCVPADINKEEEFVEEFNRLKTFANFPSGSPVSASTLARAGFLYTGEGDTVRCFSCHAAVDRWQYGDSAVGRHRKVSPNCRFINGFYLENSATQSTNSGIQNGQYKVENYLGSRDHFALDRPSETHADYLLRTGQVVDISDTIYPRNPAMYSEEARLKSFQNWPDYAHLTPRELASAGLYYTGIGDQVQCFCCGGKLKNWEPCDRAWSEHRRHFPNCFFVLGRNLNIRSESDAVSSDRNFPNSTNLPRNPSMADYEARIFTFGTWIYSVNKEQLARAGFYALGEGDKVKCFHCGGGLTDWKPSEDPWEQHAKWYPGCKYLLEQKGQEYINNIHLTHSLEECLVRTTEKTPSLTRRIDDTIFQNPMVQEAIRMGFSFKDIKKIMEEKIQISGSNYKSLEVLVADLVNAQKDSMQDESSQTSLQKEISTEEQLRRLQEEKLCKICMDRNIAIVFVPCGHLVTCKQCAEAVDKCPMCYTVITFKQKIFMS

[11] = system: XIP peptide (Xip251-270) binding; test: small-molecule binders of XIP peptide, primary screen, biochemical, small-molecule microarray, fluorescence 635/667 nm, 0.1 µg/mL protein (AID 1182); details: fluorescent protein binding, 635 nm, higher = more signal, called active from +8 up or from −8 down
XIP peptide (Xip251-270) = test: small-molecule binders of XIP peptide, primary screen, biochemical, small-molecule microarray, fluorescence 635/667 nm, 0.5 µg/mL protein (AID 1183); details: small-molecule microarray binding, fluorescence 635 nm; higher = more signal
[12] = Plasmodium falciparum growth inhibition, primary screen, strain 3D7, DAPI fluorescence, 100 nL (AID 1184);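 further: parasites grown inside human red blood cells in medium with human serum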; details: P. falciparum 3D7 growth, 3 d, higher = more signal
[13] = molecular target: Homeobox protein Hox-A13 (Mus musculus) (UniProt Q62424); test: inhibitors of HoxA13-DNA binding, primary screen, biochemical, fluorescence polarization, labeled oligonucleotide (AID 1185); details: 15 min, higher = more signal, called active from +8 up or from −8 down
Sequence of Homeobox protein Hox-A13 (Mus musculus) (Q62424 whole entry, looked up): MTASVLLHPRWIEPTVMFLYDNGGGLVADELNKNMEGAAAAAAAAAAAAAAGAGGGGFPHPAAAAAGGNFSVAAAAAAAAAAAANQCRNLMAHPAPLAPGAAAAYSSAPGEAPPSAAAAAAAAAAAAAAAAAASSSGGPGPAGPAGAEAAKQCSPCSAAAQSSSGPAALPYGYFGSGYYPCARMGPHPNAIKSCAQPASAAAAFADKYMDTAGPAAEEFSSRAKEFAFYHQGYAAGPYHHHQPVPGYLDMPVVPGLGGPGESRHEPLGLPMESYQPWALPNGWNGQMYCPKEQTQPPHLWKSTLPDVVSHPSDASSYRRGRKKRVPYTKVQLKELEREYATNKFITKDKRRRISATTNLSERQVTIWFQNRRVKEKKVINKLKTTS

Compound	z-score [1]	z-score [2]	z-score [3]	composite z-score [4]	z-score [5]	z-score [6]	z-score [7]	z-score [8]	z-score [9]	composite z-score [10]	composite z-score [11]	composite z-score (XIP peptide (Xip251-270))	z-score [12]	z-score [13]
CC(C)=CCCC(C)=CCON=C1C[C@@H](O)[C@@H](O)[C@@H]2[C@@H]3C(=O)N(C[C@@H]4CCCO4)C(=O)[C@@H]3CC[C@@H]12	0.502	-0.242 (inactive)	-0.041 (inactive)	-0.111 (inactive)	-0.261 (inactive)	0.348 (inactive)	0.122 (inactive)	0.511 (inactive)	0.424	-0.264	0.0561 (inactive)	0.539	1.55	0.264 (inactive)
CO[C@H]1COC(=O)[C@H](C)COC(=O)CC=C[C@@H](C)[C@H](OC)COC(=O)CC=C[C@@H]1C	-0.194	-0.754 (inactive)	-0.152 (inactive)	-0.365 (inactive)	-0.167 (inactive)	-0.192 (inactive)	0.778 (inactive)	0.804 (inactive)	0.129	-0.0117	0.159 (inactive)	-0.0452	1.7	0.149 (inactive)
CO[C@@H]1COC(=O)CC=C[C@@H](C)[C@@H]2C=C[C@H](O)[C@@H](COC(=O)CCC[C@H]1C)O2	0.696	-1.19 (inactive)	0.492 (inactive)	-0.24 (inactive)	-0.95 (inactive)	-0.725 (inactive)	0.118 (inactive)	-0.195 (inactive)	0.401	-0.12	0.0426 (inactive)	0.152	0.149	-0.262 (inactive)
COc1cccc([C@H]2Oc3ccc(OC)cc3C(=NO[C@H](C)c3cn([C@@H]4COC[C@H]4O)nn3)[C@@H]2O)c1	-0.859	-0.117 (inactive)	0.0029 (inactive)	-2.1 (inactive)	-0.409 (inactive)	-0.761 (inactive)	-0.537 (inactive)	-2.22 (inactive)	-0.238	0.0264	0.0524 (inactive)	-0.561	-0.866	-2.61 (inactive)
CCOC(=O)[C@H](CC(C)C)NC(=O)CCC1CC(OC(=O)NCc2cccc3ccccc23)CC2(CCCC(COC(=O)NCCN3CCOCC3)O2)O1 (stereo partly drawn)	1.29	-0.996 (inactive)	1.09 (inactive)	-0.247 (inactive)	0.131 (inactive)	-0.613 (inactive)	-0.404 (inactive)	-0.88 (inactive)	1.19	-0.0143	0.0634 (inactive)	0.464	-1.71	-4.01 (inactive)
O=C1[C@H]2[C@H]3[C@H](O)[C@H](O)CC(=NOCc4ccccc4)[C@@H]3CC[C@H]2C(=O)N1Cc1ccccc1	1.38	-0.148 (inactive)	0.85 (inactive)	-0.0807 (inactive)	-0.377 (inactive)	-0.118 (inactive)	0.16 (inactive)	0.71 (inactive)	1.17	0.0512	-0.22 (inactive)	-0.0597	0.0087	-0.38 (inactive)
COc1ccc(O[C@H]2C=C[C@@H](c3ccccc3)O[C@@H]2COC(=O)CCC(C)=NOC(C)CN2CCCCc3nc(C)c(C)cc32)cc1 (stereo partly drawn)	0.957	0.756 (inactive)	1.1 (inactive)	0.0159 (inactive)	-0.279 (inactive)	0.181 (inactive)	0.825 (inactive)	0.42 (inactive)	0.948	0.533	0.422 (inactive)	-0.674	-1.34	-2.19 (inactive)
Cn1c(=O)n2n(c1=O)[C@H]1[C@H](O)[C@@H]3O[C@@H]3C(=NOC[C@@H](O)COCc3ccco3)[C@H]1CC2	-0.31	-0.419 (inactive)	-0.877 (inactive)	0.0599 (inactive)	0.823 (inactive)	-0.17 (inactive)	-0.157 (inactive)	0.317 (inactive)	-0.378	-0.0382	3.04 (inactive)	0.265	0.192	0.445 (inactive)
CCN1C(=O)[C@H]2[C@H]3[C@H](O)[C@H](O)CC(=NOCc4ccccc4)[C@H]3CC[C@H]2C1=O	-0.322	-0.0753 (inactive)	-0.344 (inactive)	-0.422 (inactive)	0.164 (inactive)	-0.889 (inactive)	0.114 (inactive)	0.293 (inactive)	-0.855	0.0785	-0.0513 (inactive)	0.172	0.783	-1.15 (inactive)
C=COC[C@H]1CN2[C@@H](CC[C@@H](C)[C@@H]2c2ccc(Br)cc2)C(=O)O1	0.524	-3.11 (inactive)	0.255 (inactive)	-0.613 (inactive)	0.523 (inactive)	-2.06 (inactive)	0.0556 (inactive)	-0.848 (inactive)	-0.555	-0.209	0.299 (inactive)	0.719	0.0315	-2.37 (inactive)
CC(C)=NOCc1cccc(-c2cc(-c3ccccc3)no2)c1	-0.714	0.671 (inactive)	-0.862 (inactive)	-0.502 (inactive)	0.475 (inactive)	-0.39 (inactive)	1.19 (inactive)	-1.41 (inactive)	-0.975	-0.288	1.13 (inactive)	0.326	2.06	0.515 (inactive)
CCOC(=O)CCN1C(=O)[C@H]2[C@H]3[C@H](O)[C@H](O)CC(=NOC[C@@H](O)COCc4ccco4)[C@H]3CC[C@H]2C1=O	-0.749	-11.7 (active)	-0.0452 (inactive)	-2.45 (inactive)	0.0122 (inactive)	-0.788 (inactive)	0.558 (inactive)	-0.899 (inactive)	-0.424	0.123	0.378 (inactive)	0.328	-1.44	-3.71 (inactive)
O=C(NN=C1C[C@@H](O)[C@@H](O)[C@@H]2[C@@H]3C(=O)N(c4ccc(F)cc4F)C(=O)[C@@H]3CC[C@@H]12)OCc1ccccc1	0.801	0.207 (inactive)	0.442 (inactive)	-0.192 (inactive)	-1.09 (inactive)	1.01 (inactive)	0.502 (inactive)	0.873 (inactive)	0.508	-0.27	-0.269 (inactive)	0.159	0.823	-1.72 (inactive)
C[C@@H]1CCC2C(=O)N(Cc3ccccc3)C[C@@H](O)CN2[C@H]1c1ccc(Br)cc1 (stereo partly drawn)	0.644	-5.68 (inactive)	0.726 (inactive)	-1.3 (inactive)	0.924 (inactive)	-1.71 (inactive)	0.957 (inactive)	-1.25 (inactive)	0.39	-0.0009	1 (inactive)	0.689	0.787	-3.92 (inactive)
CO[C@H]1COC(=O)[C@@H]2CCCN2C(=O)[C@@H](C)COC(=O)CC=C[C@@H]1C	0.264	-0.0361 (inactive)	0.285 (inactive)	-1.95 (inactive)	-0.725 (inactive)	0.023 (inactive)	0.488 (inactive)	0.362 (inactive)	0.0409	0.285	-0.0014 (inactive)	0.371	1.2	-0.54 (inactive)
COC(=O)CC=C[C@H](C)[C@H](CO)NS(=O)(=O)c1ccc(C)cc1	-0.502	-0.342 (inactive)	-0.701 (inactive)	0.0702 (inactive)	1.09 (inactive)	-0.513 (inactive)	-0.586 (inactive)	-0.6 (inactive)	0.139	-0.123	-0.291 (inactive)	0.507	0.225	-1.56 (inactive)
c1ccc(C2NCCc3c2[nH]c2ccccc32)cc1 (stereo not drawn)	0.278	-2.91 (inactive)	-0.104 (inactive)	-11 (active)	0.107 (inactive)	-0.104 (inactive)	-0.832 (inactive)	-1.79 (inactive)	-0.326	0.0043	0.657 (inactive)	0.4	-0.811	-0.654 (inactive)
CC(C)CN1CCc2nc(-c3ccccc3)c3c(c2CC1)CO[C@@H](C)C3	0.652	-0.368 (inactive)	0.389 (inactive)	0.496 (inactive)	-0.458 (inactive)	-0.284 (inactive)	-0.274 (inactive)	-0.328 (inactive)	0.711	-0.0964	0.277 (inactive)	-0.399	-0.235	-0.219 (inactive)
CC(=O)OC[C@H]1O[C@H](CC=NOC[C@@H](C)[C@H](OCc2ccccc2)C(C)C)C=C[C@@H]1OC(C)=O	0.643	0.904 (inactive)	-0.473 (inactive)	-0.298 (inactive)	0.0738 (inactive)	-0.0321 (inactive)	0.204 (inactive)	0.193 (inactive)	0.692	-0.0571	-0.655 (inactive)	-0.303	-0.46	-5.81 (inactive)
CCN1C(=O)[C@H]2[C@H]3[C@H](O)[C@H](O)CC(=NOCc4ccccc4)[C@@H]3CC[C@H]2C1=O	-0.113	-1.73 (inactive)	-2.61 (inactive)	-2.05 (inactive)	0.659 (inactive)	-2.27 (inactive)	-0.717 (inactive)	-0.353 (inactive)	-1.89	-0.0302	-0.161 (inactive)	0.465	-0.165	0.697 (inactive)
CC(=O)OC[C@H]1O[C@H](CCON=C(C)CCN2CCc3nc(-c4ccccc4)c(-c4ccccc4)cc3C2)C=C[C@@H]1OC(C)=O	0.0962	-0.0567 (inactive)	-0.91 (inactive)	-0.439 (inactive)	0.441 (inactive)	-0.64 (inactive)	0.304 (inactive)	-0.545 (inactive)	0.28	0.275	0.583 (inactive)	-0.0332	-0.697	-4.36 (inactive)
CCOC(=O)CCN1C(=O)[C@H]2[C@H]3[C@H](O)[C@H](O)CC(=NOC[C@@H](O)COCc4ccco4)[C@@H]3CC[C@H]2C1=O	-0.454	0.846 (inactive)	-1.27 (inactive)	0.318 (inactive)	-0.0121 (inactive)	0.176 (inactive)	-0.153 (inactive)	0.324 (inactive)	-0.8	-0.124	-0.159 (inactive)	0.807	1.93	-0.692 (inactive)
